# Test results reported in PMC10726135, “HNF4α isoforms regulate the circadian balance between carbohydrate and lipid metabolism in the liver”.
# In all, about 18,000 sequences were measured (“log2 normalized intensity”: median about 0.39, highest 2% from about 6.6 on). What follows is part of a selection rich in the highest values, with near analogues and random picks from the rest.
# Target: T1, HNF4alpha2 (COS-7 nuclear extract) (Homo sapiens, UniProt P41235 1-474)
# T1 sequence: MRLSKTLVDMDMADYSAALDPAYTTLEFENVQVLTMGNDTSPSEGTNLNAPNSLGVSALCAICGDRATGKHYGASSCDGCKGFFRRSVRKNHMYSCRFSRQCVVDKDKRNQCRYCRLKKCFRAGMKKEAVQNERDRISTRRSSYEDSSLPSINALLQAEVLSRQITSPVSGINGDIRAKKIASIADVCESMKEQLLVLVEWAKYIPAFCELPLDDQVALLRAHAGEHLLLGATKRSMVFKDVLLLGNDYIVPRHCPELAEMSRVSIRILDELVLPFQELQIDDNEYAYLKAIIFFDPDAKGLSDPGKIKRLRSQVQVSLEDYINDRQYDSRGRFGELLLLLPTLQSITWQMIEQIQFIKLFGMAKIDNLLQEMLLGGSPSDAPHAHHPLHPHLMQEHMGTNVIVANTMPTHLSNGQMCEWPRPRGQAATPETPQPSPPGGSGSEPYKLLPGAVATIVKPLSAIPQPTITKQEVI
# Assay: protein-binding microarray; COS-7 nuclear extract on double-stranded Agilent 4x180k PBM; binding buffer, salt, pH and temperature not given in the material; high values mean tight binding
# Settings: chain copies: 2; label: 3' end of strand 1 on the slide; dsDNA, one strand shown
# Outline: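 A custom Agilent SurePrint G3 4x180k array, spotted in quadruplicate with ~44,000 test sequences as ~60-nt oligonucleotides made double-stranded, was incubated with nuclear extracts. The extracts came from COS-7 cells transiently transfected by CaPO4 with a human HNF4α isoform expression vector. Bound HNF4α was imaged on an Agilent G2565CA scanner at 2-µm resolution, and the binding signal was taken as Agilent software's background-corrected, normalized gProcessedSignal.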
row,Sequence,binding signal [log2 normalized intensity]
1,AATGTTTGTAGGGACTTTGACCCCTAAAACGCCTAGGGAGATTAGAGTATCGGTCGA,8.73
2,GACTGGAAGTTGCCCGAGCTGCCCTTTATCGCCTAGGGAGATTAGAGTATCGGTCGA,2.47
3,TTACATGCCTTATCTGGTTCAAAGGTCATTGCCTAGGGAGATTAGAGTATCGGTCGA,7.65
4,CTCATTCTTGGAATGCATTGCAAGTCGTATGCCTAGGGAGATTAGAGTATCGGTCGA,1.17
5,CAGATGTTTCTGCAAGCACACTGTCCTGCTGCCTAGGGAGATTAGAGTATCGGTCGA,-0.824
6,CTCCTGACCTTTGGACTTGATAGAGTTTAAGCCTAGGGAGATTAGAGTATCGGTCGA,7.57
7,TCCCTTCCCCCCTCCTCATTGAGAGTTTTAGCCTAGGGAGATTAGAGTATCGGTCGA,4.2
8,ATGAGATACCCATTCACATGACCTTTGTCCGCCTAGGGAGATTAGAGTATCGGTCGA,8.34
9,GCAGAGCAGTTTAGAGAAAGGGTCAAAGGTGCCTAGGGAGATTAGAGTATCGGTCGA,5.29
10,GAGGACTTTGGCCTTTTGTGAGATATGGACGCCTAGGGAGATTAGAGTATCGGTCGA,3.45
11,CACTGGGCTGATGACCTTTGACTGAGATGGGCCTAGGGAGATTAGAGTATCGGTCGA,5.32
12,TTCTGCCCCTTGCTCCTGCTTGCTGGCTTTGCCTAGGGAGATTAGAGTATCGGTCGA,1.2
13,GTAATGACATGCAGTATGGGGACTTTGGACGCCTAGGGAGATTAGAGTATCGGTCGA,5.99
14,TCAGCCTTCTCCGCGGCGGGCCCTCGACCTGCCTAGGGAGATTAGAGTATCGGTCGA,-0.582
15,CCTTTCCCCGCCCCGCGTCCGTGCACCCTTGCCTAGGGAGATTAGAGTATCGGTCGA,4.42
16,TCAAAGGGCTTAATCTTTCCTGCCTGCCGGGCCTAGGGAGATTAGAGTATCGGTCGA,-0.693
17,GACCTGTCTTCCTGGTGACCTTTGTTTGGTGCCTAGGGAGATTAGAGTATCGGTCGA,4.94
18,TCTTTTCTAAGATATTTGCATAGGCATTGTGCCTAGGGAGATTAGAGTATCGGTCGA,1.94
19,ATCTTGGGTTAGGCCTTTAGAGGATTTACTGCCTAGGGAGATTAGAGTATCGGTCGA,-0.708
20,CAGAGCTGTCGTCCCAGGGCAAAGGTCACCGCCTAGGGAGATTAGAGTATCGGTCGA,7.59
21,TTGGGTCACAATCACAAATGCCTTCAGGGGGCCTAGGGAGATTAGAGTATCGGTCGA,0.838
22,GAGAGTTTTCCTTGGCTGTGCTGCCCTTTGGCCTAGGGAGATTAGAGTATCGGTCGA,3.6

row,Sequence,binding signal [log2 normalized intensity]
1,GGCCCAGAGCACAACCTTTGGCCGTGCATGGCCTAGGGAGATTAGAGTATCGGTCGA,2.45
2,TGCTTTCTTATCTGGGGGCCATTCCTCTATGCCTAGGGAGATTAGAGTATCGGTCGA,1.1
3,CCGGTTTGTTCCATGCCACAGAATCGCCCCGCCTAGGGAGATTAGAGTATCGGTCGA,2.6
4,GAAAAAGCTGACGCCCCACCCCCTCCACCCGCCTAGGGAGATTAGAGTATCGGTCGA,6.44
5,ACCCTGAATGTGTGCTGGCCTGGTTCCTTCGCCTAGGGAGATTAGAGTATCGGTCGA,0.887
6,ATTTTCTCATCCCAGGGATAATGATAAAGAGCCTAGGGAGATTAGAGTATCGGTCGA,-0.184
7,GTTAGATTAGTGTGCAGCTTTGTGTAAAACGCCTAGGGAGATTAGAGTATCGGTCGA,0.946
8,GGAGGAGCTGTTTGACATCCAAAGTTTCCTGCCTAGGGAGATTAGAGTATCGGTCGA,0.813
9,TATCTTCTTTCAGTGTTGACCTTTGAACATGCCTAGGGAGATTAGAGTATCGGTCGA,8.83
10,TGAGAATCTGACCTTTGGTTAACTTCTTAAGCCTAGGGAGATTAGAGTATCGGTCGA,4.02
11,AATTCCAGTTTGGACTTTGATCCTGATGACGCCTAGGGAGATTAGAGTATCGGTCGA,9.15
12,AAGAAGAGCTCAGTCACAGCAGTGGACTTTGCCTAGGGAGATTAGAGTATCGGTCGA,6.61
13,CCCAGATATCTCTGGTAAACAGCTGACAATGCCTAGGGAGATTAGAGTATCGGTCGA,-0.967
14,GCTCTCCGTGGACTTTGCCCCCTACAGTTTGCCTAGGGAGATTAGAGTATCGGTCGA,9.73
15,GGTGGGCTGCTCCCAGTGCCCTTTGAACTCGCCTAGGGAGATTAGAGTATCGGTCGA,8.32
16,ATGGTGGCCATTCTGATTTGATAAGATGTGGCCTAGGGAGATTAGAGTATCGGTCGA,0.774
17,GCTGTGTCCCACAGGGAAAGTATGGGTCAGGCCTAGGGAGATTAGAGTATCGGTCGA,1.12
18,TGCACATTCCCTCCAGCAGGGGATGCCCTTGCCTAGGGAGATTAGAGTATCGGTCGA,2.38
19,CTAGTGTACAGGTGACCTTTGGAATGAACCGCCTAGGGAGATTAGAGTATCGGTCGA,7.14
20,AGTTGGAAAATATTTCTCTGAACTTTGACCGCCTAGGGAGATTAGAGTATCGGTCGA,8.41
21,ACGTGGCAATCATTCTGTCTGCCTTCAGGCGCCTAGGGAGATTAGAGTATCGGTCGA,-0.947
22,CCATGGTAAGAACTACAGTTGACCTTTGAAGCCTAGGGAGATTAGAGTATCGGTCGA,7.38

row,Sequence,binding signal [log2 normalized intensity]
1,ACACTTGCCCTTTGCCCTCACTGGTAGAAGGCCTAGGGAGATTAGAGTATCGGTCGA,5.09
2,AGGGTTCAAACTCCAGCTCTGATACTTTCTGCCTAGGGAGATTAGAGTATCGGTCGA,3.12
3,TGGAAGTCGCCGTGAGGTTATTTGCAGACTGCCTAGGGAGATTAGAGTATCGGTCGA,0.0984
4,AAGATTTATCAGGTCTTTCTTTCAGAACAGGCCTAGGGAGATTAGAGTATCGGTCGA,0.622
5,TTGAACCTTGGGTCTGTAATCTCACAACTCGCCTAGGGAGATTAGAGTATCGGTCGA,1.47
6,CAGGCTGTTTTCCTATAGATTTGTTAAATCGCCTAGGGAGATTAGAGTATCGGTCGA,1.13
7,TGGTGGCACAGGGAATGGCTCGTATGAATGGCCTAGGGAGATTAGAGTATCGGTCGA,0.46
8,TTTTTTTTTTGAGATGGAATCTTGCCCTGTGCCTAGGGAGATTAGAGTATCGGTCGA,3.18
9,GACTCAGAAAAATATGTGGACTTCAAAGGTGCCTAGGGAGATTAGAGTATCGGTCGA,1.29
10,AGATCTCAGTTGGTCCAAGGTACATGTCTCGCCTAGGGAGATTAGAGTATCGGTCGA,2.34
11,CCACAGAATCGCCCCACCCTGCCTGGGTAGGCCTAGGGAGATTAGAGTATCGGTCGA,1.35
12,TCTGCCTTTTATCTATTTGTCGCCTCTGACGCCTAGGGAGATTAGAGTATCGGTCGA,0.141
13,ATATTTTCTTTGTGCTATTTTTGGCTTGGTGCCTAGGGAGATTAGAGTATCGGTCGA,2.13
14,GGGGGCAAGGTACACCATCTATGAGCTCAAGCCTAGGGAGATTAGAGTATCGGTCGA,1.28
15,AACCTTTGCCCCAGCTGTCACCCAGCCAGAGCCTAGGGAGATTAGAGTATCGGTCGA,3.68
16,ATTGACAAAGACCAGTGCTCTTTCTTCTCTGCCTAGGGAGATTAGAGTATCGGTCGA,-0.734
17,GAGGCTGCTCTCTGTCCCTGCACCCTACCCGCCTAGGGAGATTAGAGTATCGGTCGA,1.6
18,CATACTTCTTCCTGTTTGACCTTCGAACCCGCCTAGGGAGATTAGAGTATCGGTCGA,9.59
19,GGGGAAATGACCTTTGTCCAGCTGTGCCGAGCCTAGGGAGATTAGAGTATCGGTCGA,6.11
20,TGAGATAGGTACTATTATTAGAGTCCCTTTGCCTAGGGAGATTAGAGTATCGGTCGA,1.01
21,TTGAAGCAGAGTGTCCCATATCACATTTTAGCCTAGGGAGATTAGAGTATCGGTCGA,0.955
22,TCAGGACTCTAACTGGCTTTAAGAGGAATGGCCTAGGGAGATTAGAGTATCGGTCGA,-0.943

row,Sequence,binding signal [log2 normalized intensity]
1,ATGCTGGTCTCCTTGCCCCACCCCCCACCCGCCTAGGGAGATTAGAGTATCGGTCGA,7.6
2,GTATCTCTTCGCCTTGCTTATCTGGGAGGGGCCTAGGGAGATTAGAGTATCGGTCGA,-0.214
3,GGTGCTGATGTTAACACAAGTTATTACCGTGCCTAGGGAGATTAGAGTATCGGTCGA,1.03
4,TCTTAGGAAAGAACAGGTCAAAGGTCAGTTGCCTAGGGAGATTAGAGTATCGGTCGA,9.13
5,TGTGAAGAGTGTGGACTTTCACCTCCACCAGCCTAGGGAGATTAGAGTATCGGTCGA,6.06
6,CACTTCTGAAAAAAATATTGAACAAAGATTGCCTAGGGAGATTAGAGTATCGGTCGA,-0.491
7,GCCTAAGCAGGGCTAGACTTTAACCCCCTTGCCTAGGGAGATTAGAGTATCGGTCGA,5.53
8,CTCGAGGTGGACTTTCCCCCCTCACACTTTGCCTAGGGAGATTAGAGTATCGGTCGA,5.25
9,GATGCTAGGTTTGTGAGTCCAAAGGTCAGCGCCTAGGGAGATTAGAGTATCGGTCGA,9.14
10,CAAGAGTGACCTTTGCTCCAGTTCCCAATAGCCTAGGGAGATTAGAGTATCGGTCGA,6
11,GAATAATCCCCTCCTGGACTTTGGTCTCATGCCTAGGGAGATTAGAGTATCGGTCGA,7.15
12,GTTATCTAATGGAGAGGATGGGGACAAAGGGCCTAGGGAGATTAGAGTATCGGTCGA,1.47
13,ATGGTCAGTGTTGATAAGAAAGCTGCAGTCGCCTAGGGAGATTAGAGTATCGGTCGA,0.747
14,GATCCAAAAGACCCAGGTGTGTTGCAACTTGCCTAGGGAGATTAGAGTATCGGTCGA,0.84
15,ATCTCCCAGTTCTTTTGACCTTTGCCTCATGCCTAGGGAGATTAGAGTATCGGTCGA,7.95
16,TGACTACCAGGTTCTGTACTTTGGAACCTGGCCTAGGGAGATTAGAGTATCGGTCGA,6.78
17,GGAGCCCCCTGGGGGAGGTTTCCTGCTGTCGCCTAGGGAGATTAGAGTATCGGTCGA,-0.946
18,GAGTGGACTTTGGCTTATGCAAATGTTATGGCCTAGGGAGATTAGAGTATCGGTCGA,4.25
19,CAACTAGGGCAAAGGTTAGCTTGGACAGAGGCCTAGGGAGATTAGAGTATCGGTCGA,2.72
